# The sample as a whole holds a higher share of the strongest signals than the screen did.
# B1: T7P4 (Tuber borchii) (protein)
# chain: GSHIGPYMSFYASSEDVRTIEEGGRTWLVGRARRADGSWQDIKLDLDNIIGNRDGHLTWGEQNFTQSASDIRFNFEGSNVPVLRAKLRNAAGGEQESDLNLGERLTNNNGDLVFN
# B2: FBG5 (Homo sapiens), Q8NI29 (protein)
# chain: MGASVSRGRAARVPAPEPEPEEALDLSQLPPELLLVVLSHVPPRTLLGRCRQVCRGWRALVDGQALWLLILARDHGATGRALLHLARSCQSPARNARPCPLGRFCARRPIGRNLIRNPCGQEGLRKWMVQHGGDGWVVEENRTTVPGAPSQTCFVTSFSWCCKKQVLDLEEEGLWPELLDSGRIEICVSDWWGARHDSGCMYRLLVQLLDANQTVLDKFSAVPDPIPQWNNNACLHVTHVFSNIKMGVRFVSFEHRGQDTQFWAGHYGARVTNSSVIVRVRLS
# B3: Alpha-agglutinin (Saccharomyces cerevisiae) (protein)
# chain: MFTFLKIILWLFSLALASAININDITFSNLEITPLTANKQPDQGWTATFDFSIADASSIREGDEFTLSMPHVYRIKLLNSSQTATISLADGTEAFKCYVSQQAAYLYENTTFTCTAQNDLSSYNTIDGSITFSLNFSDGGSSYEYELENAKFFKSGPMLVKLGNQMSDVVNFDPAAFTENVFHSGRSTGYGSFESYHLGMYCPNGYFLGGTEKIDYDSSNNNVDLDCSSVQVYSSNDFNDWWFPQSYNDTNADVTCFGSNLWITLDEKLYDGEMLWVNALQSLPANVNTIDHALEFQYTCLDTIANTTYATQFSTTREFIVYQGR
# How the values were obtained:
# Assay in all cases: glycan array binding signal (z-score within array); higher = stronger binding
# Details in all cases: glycan notation: IUPAC condensed, linker removed
# [1] = target: Fuc(a1-2)Gal(b1-3)GalNAc(b1-3)Gal(b1-4)Glc
# In short: (§1)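 The Consortium for Functional Glycomics database supplied 3228 glycan arrays, of which those lacking an available protein sequence were dropped. The binding signal, a within-array Z-score, was averaged across arrays of the same protein sequence and across linkers. Negative scores can be read as non-binding.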
# [2] = target: Fuc(a1-2)Gal(b1-3)GlcNAc(b1-3)Gal(b1-4)Glc
# In short: as §1
# [3] = target: Fuc(a1-2)Gal(b1-4)GlcNAc
# In short: as §1
# [4] = target: Gal(a1-3)Gal(b1-4)Glc
# In short: as §1
# [5] = target: Gal(b1-3)GalNAc(b1-3)Gal(b1-4)Glc
# In short: as §1
# [6] = target: Gal(b1-3)[Fuc(a1-4)]GlcNAc(b1-3)Gal(b1-4)GlcNAc
# In short: as §1
# [7] = target: Gal(b1-3)[Neu5Ac(a2-6)]GalNAc
# In short: as §1
# [8] = target: Gal(b1-3)[Neu5Ac(a2-6)]GlcNAc(a1-4)Gal(b1-4)Glc
# In short: as §1
# [9] = target: Gal(b1-3)[Neu5Ac(a2-6)]GlcNAc(b1-6)Gal(b1-4)Glc
# In short: as §1
# [10] = target: Gal(b1-3)[Neu5Ac(b2-6)]GalNAc
# In short: as §1
# [11] = target: Gal(b1-4)GlcNAc(b1-3)Gal(b1-4)Glc
# In short: as §1
# [12] = target: Gal(b1-4)GlcNAc(b1-6)GalNAc
# In short: as §1
# [13] = target: Gal3S(b1-4)Glc
# In short: as §1
# [14] = target: Gal4S(b1-4)GlcNAc
# In short: as §1
# [15] = target: GalNAc(a1-3)Gal
# In short: as §1
# [16] = target: GlcNAc(b1-2)Gal(b1-3)GlcNAc
# In short: as §1
# [17] = target: Man(a1-2)Man(a1-3)[Man(a1-6)]Man(a1-6)[Man(a1-2)Man(a1-3)]Man(b1-4)GlcNAc(b1-4)GlcNAc
# In short: as §1
# [18] = target: Man(a1-3)[Man(a1-6)]Man(a1-6)[Man(a1-2)Man(a1-3)]Man(b1-4)GlcNAc(b1-4)GlcNAc
# In short: as §1
# [19] = target: Man(a1-3)[Man(a1-6)]Man(b1-4)GlcNAc(b1-4)GlcNAc
# In short: as §1
# [20] = target: Neu5Ac(a2-3)Gal(b1-4)GlcNAc6S
# In short: as §1
# [21] = target: Neu5Ac(a2-3)Gal6S(b1-4)GlcNAc
# In short: as §1
# [22] = target: Neu5Ac(a2-8)Neu5Ac(a2-8)Neu5Ac(a2-8)Neu5Ac(a2-3)[GalNAc(b1-4)]Gal(b1-4)Glc
# In short: as §1
# [23] = target: Fuc(a1-2)[Gal(a1-4)]Gal(b1-4)GalNAc
# In short: as §1
# [24] = target: Fuc(a1-2)[GalNAc(a1-3)]Gal(b1-4)Glc
# In short: as §1
# [25] = target: Fuc(a1-3)GlcNAc
# In short: as §1
# [26] = target: Gal(b1-3)[Fuc(a1-4)]GlcNAc(b1-3)Gal(b1-4)[Fuc(a1-3)]GlcNAc
# In short: as §1
# [27] = target: Gal(b1-4)GlcNAc(b1-2)Man(a1-3)[Gal(b1-4)GlcNAc(b1-2)Man(a1-6)]Man(b1-4)GlcNAc(b1-4)GlcNAc
# In short: as §1
# [28] = target: Gal3S(b1-4)Glc6S
# In short: as §1
# [29] = target: Gal3S6S(b1-4)GlcNAc
# In short: as §1
# [30] = target: Gal3S6S(b1-4)GlcNAc6S
# In short: as §1
# [31] = target: Gal6S(b1-4)Glc6S
# In short: as §1
# [32] = target: GlcNAc(b1-3)Gal
# In short: as §1
# [33] = target: GlcNAc(b1-4)Gal(b1-4)GlcNAc
# In short: as §1
# [34] = target: Man(b1-4)GlcNAc
# In short: as §1
# [35] = target: Neu5Ac(a2-3)Gal(b1-3)GlcNAc
# In short: as §1
# [36] = target: Neu5Ac(a2-3)Gal(b1-3)GlcNAc(b1-3)Gal(b1-4)GlcNAc
# In short: as §1
# [37] = target: Neu5Ac(a2-3)Gal(b1-4)[Fuc(a1-3)]GlcNAc
# In short: as §1
# [38] = target: Neu5Ac(a2-3)Gal(b1-4)[Fuc(a1-3)]GlcNAc(b1-3)Gal
# In short: as §1
# [39] = target: Neu5Ac(a2-6)Gal(b1-4)GlcNAc
# In short: as §1
# [40] = target: Neu5Gc(a2-6)Gal(b1-4)GlcNAc
# In short: as §1
# [41] = target: Fuc(a1-2)[Gal(a1-3)]Gal(b1-4)[Fuc(a1-3)]GlcNAc
# In short: as §1
# [42] = target: Fuc(a1-4)GlcNAc
# In short: as §1
# [43] = target: Gal(a1-3)Gal(b1-4)GlcNAc
# In short: as §1
# [44] = target: Gal(b1-4)GalNAc(a1-3)[Fuc(a1-2)]Gal(b1-4)GlcNAc
# In short: as §1
# [45] = target: GlcNAc(b1-3)[GlcNAc(b1-4)][GlcNAc(b1-6)]GlcNAc
# In short: as §1
# [46] = target: GlcNAc(b1-4)[GlcNAc(b1-6)]GalNAc
# In short: as §1
# [47] = target: Man(a1-2)Man(a1-3)[Man(a1-3)[Man(a1-6)]Man(a1-6)]Man(b1-4)GlcNAc(b1-4)GlcNAc
# In short: as §1
binder,measurement,setting,value
B1,glycan array binding signal (z-score),[1],6.04
same,glycan array binding signal (z-score),[2],5.88
same,glycan array binding signal (z-score),[3],-0.207
same,glycan array binding signal (z-score),[4],-0.222
same,glycan array binding signal (z-score),[5],5.7
same,glycan array binding signal (z-score),[6],-0.207
same,glycan array binding signal (z-score),[7],-0.213
same,glycan array binding signal (z-score),[8],5.89
same,glycan array binding signal (z-score),[9],5.74
same,glycan array binding signal (z-score),[10],-0.16
same,glycan array binding signal (z-score),[11],2.77
same,glycan array binding signal (z-score),[12],-0.221
same,glycan array binding signal (z-score),[13],-0.008
same,glycan array binding signal (z-score),[14],-0.202
same,glycan array binding signal (z-score),[15],-0.215
same,glycan array binding signal (z-score),[16],0.204
same,glycan array binding signal (z-score),[17],-0.213
same,glycan array binding signal (z-score),[18],-0.223
same,glycan array binding signal (z-score),[19],-0.226
same,glycan array binding signal (z-score),[20],-0.208
same,glycan array binding signal (z-score),[21],-0.213
same,glycan array binding signal (z-score),[22],-0.223
B2,glycan array binding signal (z-score),[1],-0.166
same,glycan array binding signal (z-score),[23],-0.19
same,glycan array binding signal (z-score),[24],0.967
same,glycan array binding signal (z-score),[25],0.417
same,glycan array binding signal (z-score),[26],-0.217
same,glycan array binding signal (z-score),[27],-0.102
same,glycan array binding signal (z-score),[28],0.206
same,glycan array binding signal (z-score),[29],-0.009
same,glycan array binding signal (z-score),[30],2.32
same,glycan array binding signal (z-score),[31],0.548
same,glycan array binding signal (z-score),[32],-0.119
same,glycan array binding signal (z-score),[33],-0.095
same,glycan array binding signal (z-score),[17],-0.112
same,glycan array binding signal (z-score),[34],-0.205
same,glycan array binding signal (z-score),[35],-0.161
same,glycan array binding signal (z-score),[36],-0.162
same,glycan array binding signal (z-score),[37],-0.231
same,glycan array binding signal (z-score),[38],-0.244
same,glycan array binding signal (z-score),[39],-0.219
same,glycan array binding signal (z-score),[40],-0.248
B3,glycan array binding signal (z-score),[1],6.41
same,glycan array binding signal (z-score),[41],-0.112
same,glycan array binding signal (z-score),[24],0.558
same,glycan array binding signal (z-score),[42],-0.216
same,glycan array binding signal (z-score),[43],-0.248
same,glycan array binding signal (z-score),[5],8.68
same,glycan array binding signal (z-score),[44],0.014
same,glycan array binding signal (z-score),[11],3.24
same,glycan array binding signal (z-score),[31],0.122
same,glycan array binding signal (z-score),[15],-0.162
same,glycan array binding signal (z-score),[45],0.203
same,glycan array binding signal (z-score),[46],5.52
same,glycan array binding signal (z-score),[47],-0.251
same,glycan array binding signal (z-score),[37],-0.258

# — the supplement of paper PMC8728848
